Shown are actives, neighbours in structure and some others; about 21% of the full set was active somewhere.
Pf growth 48h: P. falciparum growth inhibition at 48 hours (one generation). Potency, µM (highest dose often 28.7 µM), inactives show at the top dose activity change, negative = inhibition, usual class: inhibitors. P. falciparum luciferase growth in erythrocytes, 48 h. 5.9% of 310,000 active; active means well fitted inhibition curve with a large enough effect; inconclusive means small, poorly fitted or top-dose-only effect, or another doubt; inactive means no such curve, though single readings can be large or run the other way; further: potency means the concentration at half of the fitted maximal effect; on the % scale 0 is the no-effect control and ±100 the full control effect
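Luminescence readout; reporter = integrated firefly luciferase in P. falciparum. RBC culture at 2% hematocrit, 0.1% parasitemia final, 37 C/5% CO2; decreased signal taken as growth inhibition.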
Shiga toxin inh: Shiga toxin inhibition; Vero cells, Shiga toxin protein synthesis inhibition reporter; inhibition, % at 38.7 µM; 9.2% of 290,000 active; AID 2315; in the data active means inhibition mostly above about 28%, no sharp cut-off; inactive means mostly below about 43%; further: 0% is about no effect
SARS PLpro yeast: inhibitors of SARS-CoV papain-like protease in yeast | S. cerevisiae expressing SARS-CoV PLpro, growth rescue | Potency, µM (series often up to 32.9 µM), for inactives: at the top dose activity, positive = growth rescue, usual class: activators | 0.19% of 330,000 active | AID 485353; further: potency means the concentration at half of the fitted maximal effect; 0% is about no effect; nearly all actives have a fitted effect of over 55% in size
Pf growth 96h: P. falciparum growth inhibition at 96 hours; P. falciparum luciferase reporter growth, 96 h; AID 504834; Potency, µM (doses to about 28.7 µM), for inactives: at the highest dose activity change, negative = inhibition, usual class: inhibitors; 6.9% of 320,000 active; active means well fitted inhibition curve with a large enough effect; inconclusive means small, poorly fitted or top-dose-only effect, or another doubt; inactive means no such curve, though single readings can be large or run the other way; further: potency means the concentration at half of the fitted maximal effect; on the % scale 0 is the no-effect control and ±100 the full control effect
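Parasite growth measured via integrated firefly luciferase reporter in P. falciparum. Infected erythrocytes at 2% hematocrit, 0.05% parasitemia final were treated 96 hours at 37 C under 5% CO2, and luminescence was read.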
NS1 function inh: inhibitors of influenza NS1 protein function. Potency, µM (series often up to 46.1 µM), for the others: top-dose activity, positive = more growth. 0.4% of 270,000 active; further: potency means the concentration at half of the fitted maximal effect; actives are rising curves; nearly all actives have a fitted effect of over 50% in size
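Compounds were scored for reversing the slow growth caused by influenza A NS1 in S. cerevisiae, measured by optical density at 600 nm. Assay medium contained 2% galactose at pH 6.0; NS1-free yeast of the same strain were the positive control.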
Cycloheximide cs: counter-screen for Shiga toxin inhibitors: cycloheximide protein synthesis inhibition; max response, %; 12% of 300,000 active; cell reporter, cycloheximide protein synthesis inhibition counterscreen; AID 2314; in the data active means max response mostly above about 13%, no sharp cut-off; inactive means mostly below about 14%; further: read at 38.3 µM for the half of the compounds with a filed dose; 0% is about no effect
* = called active by the depositor; ? = inconclusive; / = no result given; [ ] = dose if it differs, or a comment. Unless noted, the call rests on the fitted dose curve.

SMILES	Pf growth 48h	Shiga toxin inh	SARS PLpro yeast	Pf growth 96h	NS1 function inh	Cycloheximide cs
Oc1ccc(C(O)CNCCCCCCNCC(O)c2ccc(O)c(O)c2)cc1O (stereo not given)	7.6µM*	/	/	12µM*	/	/
COc1ccccc1N1CCN(c2nc(C)cc(C)c2C#N)CC1	4%	3	-5%	8.3µM*	-31%	-1
COc1ccc(C)cc1NC(=O)CCN1CC(C)OC(C)C1 (stereo not given)	?	-8	1%	24%	/	-3
Cn1c(NCc2cccs2)nc2ccccc21	67%	57*	3%	15%	0%	33*
CC(=O)c1cccc(N=c2scc(-c3ccc(S(=O)(=O)N4CCOCC4)cc3)n2CCO)c1	5.2µM*	-3	9%	4.7µM*	-15%	3
O=C(Cn1c(-c2ccccc2)c[n+]2ccsc12)c1ccccc1	?	-2	-1%	?	-2%	3
O=C(Nc1ccc(-n2ccc(C(F)(F)F)n2)cc1)c1cccs1	?	117*	-3%	?	-46%	45*
CCN(CC(=O)Nc1ccc2c(c1)OCCO2)C(=O)c1ccc(Cl)cc1Cl	89%	/	-1%	143%	/	/
Cc1csc(NC(=O)CCc2nc3ccccc3s2)n1	-2%	37	-1%	-3%	-10%	24*
CCOC(=O)C1=C(CS(=O)(=O)c2ccccc2)NC(=O)NC1c1cc(OC)c(O)c(OC)c1 (stereo not given)	17%	2	6%	2.6µM*	-3%	-1
CC(C)SCc1nc2ccccc2[nH]1	21%	14	3%	/	-4%	15*
O=C(Nc1ccccc1)c1cccc(N2C(=O)CCC2=O)c1	0%	-13	3%	/	3%	-3
Oc1ccc(-c2csc(Nc3ccccn3)n2)cc1O	61%	100*	21%	-28%	?	43*
Cc1nnc(SCC(=O)N2N=C(c3ccc(Cl)cc3)CC2c2ccco2)[nH]c1=O (stereo not given)	27%	46	3%	39%	/	18*
COc1ccc(NC(=O)Nc2nnc(-c3ccco3)s2)cc1	51%	59*	1%	39%	-1%	34*
Nn1c(-c2ccccc2)cc(-c2ccccc2)cc1=O	?	/	0%	?	/	/
CCOc1ccc(C2NC(=O)c3ccccc3O2)cc1OC (stereo not given)	-11%	-13	-2%	69%	3%	-1
O=C(CN1CCN(Cc2ccccc2)CC1)Nc1ccc(Br)cc1	6%	2	0%	18%	-5%	-3
COc1cc(OC)c(OC)cc1/C=C1/C(=O)N=C(N)N1C	-20%	-1	0%	-32%[5.75 µM]	/	2
Cc1ccc(C(=O)NCCC(=O)N2CCC3(CC2)NCCc2[nH]cnc23)cc1C	-3%	-2	-4%	4%	-1%	11*
COc1ccc(CCn2c(=S)[nH]c3ccc(N4CCOCC4)cc3c2=O)cc1OC	10µM*	-7	0%	?	/	-2
CCN(CC)c1ccc(S(=O)(=O)N2CCOCC2)cc1NC(=O)CSc1nnc(N)s1	?	/	-3%	?	/	/
Cc1nc(N2CCN(c3ccc(Cl)cc3)CC2)[nH]c(=O)c1C	?	-13	?	?	-6%	-3
Cc1cc2c(c(=O)n1CCN(C)C)C(c1ccc(Cl)cc1)C(C#N)=C(N)O2 (stereo not given)	-22%	17	3%	?	4%	-6
CCC(=O)n1nc(-c2ccco2)nc1N	-12%	37	8%	118%	-9%	-2
COc1cc(/C=N/NC(=O)C(Cc2c[nH]c3ccccc23)NC(=O)OCC(C)C)cc([N+](=O)[O-])c1O (stereo not given)	-30%	10	10%	12µM*	25%	-1
O=c1[nH]c2ccccc2cc1CN(Cc1cccnc1)S(=O)(=O)c1ccc([N+](=O)[O-])cc1	?	-8	-4%	4.7µM*	19%	-7

From PubChem BioAssay
